Here are results for 16 compounds from ChEMBL document CHEMBL1961873, “Compounds: GSK PKIS; Assays: Nanosyn kinase panel” (2012).

As a reminder, the inhibition is the change of the read-out against control, counted positive when it falls.

For experiment [1], the system named is Epidermal growth factor receptor (Homo sapiens), P00533 [T790M]. Particulars: at 1 µM.
Experiment [2] has as its system Epidermal growth factor receptor (Homo sapiens), P00533 [L858R,T790M]. Particulars: at 0.1 µM.
For experiment [3] the test system is unchanged. The following applies: at 1 µM.
Experiment [4] deals with Ephrin type-A receptor 2 (Homo sapiens) (UniProt P29317). The following applies: at 0.1 µM.
Experiment [5] shares this target. Particulars: at 1 µM.
Experiment [6] concerns the target T1, Ephrin type-A receptor 3 (Homo sapiens) (UniProt P29320).
T1 sequence (whole entry): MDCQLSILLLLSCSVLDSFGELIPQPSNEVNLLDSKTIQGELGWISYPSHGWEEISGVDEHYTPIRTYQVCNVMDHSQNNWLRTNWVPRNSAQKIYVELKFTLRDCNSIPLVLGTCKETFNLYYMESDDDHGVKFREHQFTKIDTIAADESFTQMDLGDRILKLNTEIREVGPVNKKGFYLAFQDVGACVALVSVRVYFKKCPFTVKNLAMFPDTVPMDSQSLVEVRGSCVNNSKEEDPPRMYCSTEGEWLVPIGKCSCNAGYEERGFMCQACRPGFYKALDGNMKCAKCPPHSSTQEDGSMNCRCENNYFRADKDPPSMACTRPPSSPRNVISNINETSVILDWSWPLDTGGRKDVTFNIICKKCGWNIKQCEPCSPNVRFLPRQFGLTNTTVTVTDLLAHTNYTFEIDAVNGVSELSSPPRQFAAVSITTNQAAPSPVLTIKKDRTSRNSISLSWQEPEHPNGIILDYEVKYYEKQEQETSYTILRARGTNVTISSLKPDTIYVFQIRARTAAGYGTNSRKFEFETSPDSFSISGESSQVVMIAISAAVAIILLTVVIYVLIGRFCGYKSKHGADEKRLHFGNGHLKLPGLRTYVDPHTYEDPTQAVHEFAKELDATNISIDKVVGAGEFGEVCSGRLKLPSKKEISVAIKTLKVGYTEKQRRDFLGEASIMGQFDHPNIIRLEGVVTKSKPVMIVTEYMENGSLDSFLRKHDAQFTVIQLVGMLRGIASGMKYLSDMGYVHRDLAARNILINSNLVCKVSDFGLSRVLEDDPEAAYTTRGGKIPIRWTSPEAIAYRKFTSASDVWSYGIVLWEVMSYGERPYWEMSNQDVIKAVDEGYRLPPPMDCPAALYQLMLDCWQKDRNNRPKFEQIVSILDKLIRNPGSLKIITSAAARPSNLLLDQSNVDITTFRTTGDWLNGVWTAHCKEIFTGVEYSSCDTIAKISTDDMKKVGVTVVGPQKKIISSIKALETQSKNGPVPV
The following applies: at 0.1 µM.

Experiment [7] deals with T1, Ephrin type-A receptor 3 (Homo sapiens). The following applies: at 1 µM.
Experiment [8] concerns the target Ephrin type-A receptor 4 (Homo sapiens) (UniProt P54764). The following applies: at 0.1 µM.
Experiment [9] has the same target. The following applies: at 1 µM.
Experiment [10] deals with T2, Ephrin type-B receptor 2 (Homo sapiens) (UniProt P29323).
T2 sequence (whole entry): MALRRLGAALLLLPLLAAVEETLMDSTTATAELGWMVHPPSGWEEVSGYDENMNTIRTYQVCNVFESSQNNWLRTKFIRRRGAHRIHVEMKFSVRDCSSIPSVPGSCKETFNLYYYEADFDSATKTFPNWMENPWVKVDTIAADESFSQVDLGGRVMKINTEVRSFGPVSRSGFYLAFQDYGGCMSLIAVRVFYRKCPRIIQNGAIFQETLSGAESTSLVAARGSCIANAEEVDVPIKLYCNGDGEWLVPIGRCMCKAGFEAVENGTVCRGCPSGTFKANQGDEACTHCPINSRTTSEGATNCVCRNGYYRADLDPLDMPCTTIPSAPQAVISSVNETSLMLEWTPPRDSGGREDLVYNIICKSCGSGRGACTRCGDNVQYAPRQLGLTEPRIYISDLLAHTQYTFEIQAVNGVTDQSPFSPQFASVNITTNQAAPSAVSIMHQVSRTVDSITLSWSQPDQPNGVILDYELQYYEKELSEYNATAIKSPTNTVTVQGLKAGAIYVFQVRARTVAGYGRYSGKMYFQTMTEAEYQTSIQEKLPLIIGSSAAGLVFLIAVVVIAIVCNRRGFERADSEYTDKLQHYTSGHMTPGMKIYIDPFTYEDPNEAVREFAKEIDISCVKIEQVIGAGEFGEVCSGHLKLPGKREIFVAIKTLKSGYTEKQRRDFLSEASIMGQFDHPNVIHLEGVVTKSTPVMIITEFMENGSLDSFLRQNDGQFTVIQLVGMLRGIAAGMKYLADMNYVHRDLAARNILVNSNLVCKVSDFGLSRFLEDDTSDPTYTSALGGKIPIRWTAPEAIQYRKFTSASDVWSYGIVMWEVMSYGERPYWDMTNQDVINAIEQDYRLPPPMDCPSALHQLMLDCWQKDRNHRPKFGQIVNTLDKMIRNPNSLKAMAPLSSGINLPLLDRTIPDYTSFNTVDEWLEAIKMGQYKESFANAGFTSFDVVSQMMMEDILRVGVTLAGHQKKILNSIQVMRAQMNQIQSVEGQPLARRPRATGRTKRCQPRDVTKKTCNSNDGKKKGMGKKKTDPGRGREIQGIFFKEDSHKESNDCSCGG
Particulars: at 0.1 µM.

“And” between values parts separate entries of the source, which are not always exact repeats. Equal values may be shown once.

Epidermal growth factor receptor (Homo sapiens), P00533 [T790M], sequence (P00533 whole entry T790M): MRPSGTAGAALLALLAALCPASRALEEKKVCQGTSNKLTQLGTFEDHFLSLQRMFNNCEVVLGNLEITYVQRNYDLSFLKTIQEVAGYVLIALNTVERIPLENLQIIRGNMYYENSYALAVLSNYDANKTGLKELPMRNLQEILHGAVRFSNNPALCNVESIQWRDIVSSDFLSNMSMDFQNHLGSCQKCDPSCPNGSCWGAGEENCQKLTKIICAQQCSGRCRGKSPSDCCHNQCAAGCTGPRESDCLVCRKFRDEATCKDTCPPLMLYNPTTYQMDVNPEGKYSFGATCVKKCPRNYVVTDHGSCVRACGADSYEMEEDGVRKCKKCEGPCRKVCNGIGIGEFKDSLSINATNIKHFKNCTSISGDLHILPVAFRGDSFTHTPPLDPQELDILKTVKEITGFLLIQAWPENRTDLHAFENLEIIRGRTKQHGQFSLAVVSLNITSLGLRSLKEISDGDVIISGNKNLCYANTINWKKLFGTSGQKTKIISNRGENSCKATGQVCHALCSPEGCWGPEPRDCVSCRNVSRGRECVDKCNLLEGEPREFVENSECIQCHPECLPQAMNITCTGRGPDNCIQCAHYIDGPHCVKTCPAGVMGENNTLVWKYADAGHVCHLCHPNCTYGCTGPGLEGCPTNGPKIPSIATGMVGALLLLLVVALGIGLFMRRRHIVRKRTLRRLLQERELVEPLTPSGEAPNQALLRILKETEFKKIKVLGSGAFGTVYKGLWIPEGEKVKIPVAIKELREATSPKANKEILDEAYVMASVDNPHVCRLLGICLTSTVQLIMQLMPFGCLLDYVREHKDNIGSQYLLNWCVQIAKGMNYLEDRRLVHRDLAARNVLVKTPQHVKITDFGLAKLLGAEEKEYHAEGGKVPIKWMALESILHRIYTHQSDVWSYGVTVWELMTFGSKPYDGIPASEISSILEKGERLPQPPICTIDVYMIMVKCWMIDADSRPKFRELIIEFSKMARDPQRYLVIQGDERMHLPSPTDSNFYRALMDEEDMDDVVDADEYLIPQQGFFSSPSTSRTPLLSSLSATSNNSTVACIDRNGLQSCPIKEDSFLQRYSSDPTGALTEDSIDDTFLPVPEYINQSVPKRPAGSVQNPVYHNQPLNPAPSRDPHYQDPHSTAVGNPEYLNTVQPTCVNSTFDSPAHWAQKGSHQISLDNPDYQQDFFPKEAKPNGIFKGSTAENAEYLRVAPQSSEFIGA
Ephrin type-A receptor 2 (Homo sapiens), sequence (P29317 whole entry): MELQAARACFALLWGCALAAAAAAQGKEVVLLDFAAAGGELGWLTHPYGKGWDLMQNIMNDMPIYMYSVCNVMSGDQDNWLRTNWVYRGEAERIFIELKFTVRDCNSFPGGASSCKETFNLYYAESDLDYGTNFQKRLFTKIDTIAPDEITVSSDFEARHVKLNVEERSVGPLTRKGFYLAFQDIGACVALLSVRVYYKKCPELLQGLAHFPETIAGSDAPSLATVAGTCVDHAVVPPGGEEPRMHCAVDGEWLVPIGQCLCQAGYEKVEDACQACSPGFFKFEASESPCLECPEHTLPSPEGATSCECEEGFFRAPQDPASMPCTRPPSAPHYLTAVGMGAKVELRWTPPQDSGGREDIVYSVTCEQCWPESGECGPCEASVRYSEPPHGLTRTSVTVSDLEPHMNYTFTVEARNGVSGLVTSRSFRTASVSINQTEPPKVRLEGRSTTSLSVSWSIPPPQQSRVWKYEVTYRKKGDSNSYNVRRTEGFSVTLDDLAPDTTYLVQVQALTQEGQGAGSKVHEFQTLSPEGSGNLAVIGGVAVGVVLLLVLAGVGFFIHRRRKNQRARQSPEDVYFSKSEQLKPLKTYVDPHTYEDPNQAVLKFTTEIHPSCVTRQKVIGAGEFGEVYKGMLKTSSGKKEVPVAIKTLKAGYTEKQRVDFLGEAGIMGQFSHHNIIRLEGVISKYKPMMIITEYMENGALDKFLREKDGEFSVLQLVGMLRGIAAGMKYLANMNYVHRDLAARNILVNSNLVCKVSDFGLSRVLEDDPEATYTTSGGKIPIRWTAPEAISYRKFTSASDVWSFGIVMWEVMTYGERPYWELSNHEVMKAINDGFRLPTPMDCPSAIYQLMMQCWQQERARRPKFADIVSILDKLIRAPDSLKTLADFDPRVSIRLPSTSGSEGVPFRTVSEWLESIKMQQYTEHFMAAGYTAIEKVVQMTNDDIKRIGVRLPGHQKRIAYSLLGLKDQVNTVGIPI
Epidermal growth factor receptor (Homo sapiens), P00533 [L858R,T790M], sequence (P00533 whole entry T790M/L858R, looked up): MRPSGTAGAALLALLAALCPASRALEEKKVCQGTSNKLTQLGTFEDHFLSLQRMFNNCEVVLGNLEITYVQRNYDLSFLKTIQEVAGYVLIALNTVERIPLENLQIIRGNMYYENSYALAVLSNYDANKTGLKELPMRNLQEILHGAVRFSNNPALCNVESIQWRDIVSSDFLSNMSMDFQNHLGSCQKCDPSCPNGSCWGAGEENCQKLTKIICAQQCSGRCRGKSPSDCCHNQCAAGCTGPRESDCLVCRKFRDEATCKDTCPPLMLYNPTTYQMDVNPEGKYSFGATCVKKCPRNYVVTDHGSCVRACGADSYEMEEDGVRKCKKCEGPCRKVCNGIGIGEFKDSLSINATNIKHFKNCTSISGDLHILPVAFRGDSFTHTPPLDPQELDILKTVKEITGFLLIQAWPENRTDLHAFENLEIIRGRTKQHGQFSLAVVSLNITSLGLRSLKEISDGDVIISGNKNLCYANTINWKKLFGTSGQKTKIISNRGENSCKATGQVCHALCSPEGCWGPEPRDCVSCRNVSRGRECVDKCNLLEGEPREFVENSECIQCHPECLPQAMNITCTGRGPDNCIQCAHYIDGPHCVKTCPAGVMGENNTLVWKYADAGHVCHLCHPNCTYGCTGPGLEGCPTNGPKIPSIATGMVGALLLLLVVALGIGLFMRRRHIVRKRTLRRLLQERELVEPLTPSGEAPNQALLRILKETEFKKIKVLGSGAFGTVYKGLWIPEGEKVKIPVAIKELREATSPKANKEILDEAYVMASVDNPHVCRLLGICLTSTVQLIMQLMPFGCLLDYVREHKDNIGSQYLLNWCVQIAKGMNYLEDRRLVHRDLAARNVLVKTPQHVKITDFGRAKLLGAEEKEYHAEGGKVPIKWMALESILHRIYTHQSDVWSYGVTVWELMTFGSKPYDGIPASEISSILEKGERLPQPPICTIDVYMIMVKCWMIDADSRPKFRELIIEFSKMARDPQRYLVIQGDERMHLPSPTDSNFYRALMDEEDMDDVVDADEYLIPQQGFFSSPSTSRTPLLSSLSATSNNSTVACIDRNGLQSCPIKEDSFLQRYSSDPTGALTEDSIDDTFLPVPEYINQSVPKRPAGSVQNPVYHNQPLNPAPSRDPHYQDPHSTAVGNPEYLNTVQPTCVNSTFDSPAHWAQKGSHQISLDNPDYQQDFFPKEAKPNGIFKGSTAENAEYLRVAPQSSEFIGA
Ephrin type-A receptor 4 (Homo sapiens), sequence (P54764 whole entry): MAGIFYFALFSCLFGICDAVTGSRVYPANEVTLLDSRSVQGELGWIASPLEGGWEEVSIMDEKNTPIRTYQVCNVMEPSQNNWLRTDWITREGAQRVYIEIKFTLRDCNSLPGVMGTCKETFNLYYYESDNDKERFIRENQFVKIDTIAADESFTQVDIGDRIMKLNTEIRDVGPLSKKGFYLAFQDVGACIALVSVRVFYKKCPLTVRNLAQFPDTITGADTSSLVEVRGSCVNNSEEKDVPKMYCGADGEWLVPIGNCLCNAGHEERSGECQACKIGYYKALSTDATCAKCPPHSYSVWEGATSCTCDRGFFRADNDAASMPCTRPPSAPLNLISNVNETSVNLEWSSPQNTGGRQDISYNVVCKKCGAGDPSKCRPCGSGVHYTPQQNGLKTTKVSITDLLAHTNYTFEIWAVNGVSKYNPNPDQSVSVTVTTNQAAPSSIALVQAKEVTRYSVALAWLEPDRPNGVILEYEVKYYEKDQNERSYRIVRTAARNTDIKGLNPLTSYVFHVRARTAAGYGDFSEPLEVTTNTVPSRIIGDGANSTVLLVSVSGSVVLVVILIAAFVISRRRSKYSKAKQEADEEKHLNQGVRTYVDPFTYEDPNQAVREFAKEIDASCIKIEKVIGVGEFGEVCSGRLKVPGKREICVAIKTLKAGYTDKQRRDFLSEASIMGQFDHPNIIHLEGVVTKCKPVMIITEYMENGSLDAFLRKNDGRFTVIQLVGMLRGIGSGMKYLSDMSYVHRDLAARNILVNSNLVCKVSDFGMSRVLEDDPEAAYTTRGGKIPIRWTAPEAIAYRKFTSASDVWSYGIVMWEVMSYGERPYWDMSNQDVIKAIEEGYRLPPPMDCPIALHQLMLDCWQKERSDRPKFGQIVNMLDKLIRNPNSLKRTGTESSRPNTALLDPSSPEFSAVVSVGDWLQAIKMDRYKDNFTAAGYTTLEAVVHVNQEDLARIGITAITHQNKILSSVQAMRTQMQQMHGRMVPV

On to `COc1cc(N2CCN(C(C)C)CC2)ccc1Nc1nc(Nc2cccc(F)c2C(=O)O)c2cc[nH]c2n1`, for which the inhibition is 24.9% in experiment [1]; 9.68% in experiment [2]; 48.9% in [3]; 0.65% in [4]; -0.38% in experiment [5]; 2.98% in experiment [6]. Moreover, the inhibition was 6.01% in experiment [7], 8.47% in experiment [8], 11.2% in experiment [9] and 9.96% in [10].

In the case of `Cc1cc(O)cc(C)c1/C=C/c1cncc(C(=O)OC(C)(C)C)c1`, the inhibition in [1] was found to be 2.69%; in experiment [2], 2.41%; in experiment [3], 0.87%; in experiment [4] it was 16.6%; in experiment [5], 60.8%; in [6], 11.2%. In addition, the inhibition in [7] was determined as 22.4%; in experiment [8], 31.1%; in [9] it was 80.6%; in experiment [10], 23%.

As for `CS(=O)(=O)CCNCc1ccc(-c2ccc3ncnc(Nc4ccc(OCc5cccc(C(F)(F)F)c5)cc4)c3c2)o1`, the inhibition in [1] came to 1.6%; in [2], 0.98%; in [3], 3.77%; in experiment [4], 0.34%; in [5] it was 0.55%; in [6] it was 2.95%. Further, the inhibition in [7] came to 2.34%; in experiment [8] it was 6.4%; in [9], 8.61%; in [10] it was 7.05%.

`COc1c(C(N)=O)cc(-c2ccc(Cl)cc2)cc1-c1ccc(S(N)(=O)=O)cc1`: the inhibition in experiment [1] was 3.77%; in [2], -1.73%; in [3] it was 0.63%; in experiment [4], 1.79%; in experiment [5], 1.53%; in experiment [6], 3.06%. Further, the inhibition was determined as 4.11% in experiment [7], 8.42% in [8], 10.1% in experiment [9] and 8.67% in experiment [10].

Consider `Cc1c2ccc(N(C)c3ccnc(Nc4cccc(S(N)(=O)=O)c4)n3)cc2nn1C`, for which the inhibition in experiment [1] was 3.28%; in experiment [2], 2.62%; in experiment [3], 13.1%; in [4] it was -1.48%; in [5], 2.19%; in [6], 0.79%. For the same compound, the inhibition in experiment [7] was 2.97%; in [8], 8.51%; in [9], 14.2%; in experiment [10], 5.88%.

On to `CCOc1ccc2c(-c3ccnc(Nc4cc(OC)cc(C(F)(F)F)c4)n3)cnn2n1`, for which the inhibition in experiment [1] is 0.47%; in [2], 0.87%; in experiment [3], -2.16%; in [4] it was -2.58%; in experiment [5], -0.79%; in experiment [6], -0.82%. For the same compound, the inhibition in [7] amounted to 1.98%; in experiment [8] it was 2.94%; in [9] it was 6.63%; in experiment [10], 3.54%.

`COc1ccc(-c2nn3ncccc3c2-c2ccnc(Nc3ccc(F)c(F)c3)n2)cc1`: the inhibition in [1] is 6.23%; in experiment [2] it was 3.78%; in experiment [3], 8.64%; in experiment [4], 2.87%; in experiment [5] it was -0.08%; in [6], 3.49%. In addition, the inhibition was 6.3% in experiment [7], 8.99% in experiment [8], 16.4% in experiment [9] and 7.75% in [10].

For `COC(=O)Nc1nc2cc(Oc3ccc(NC(=O)Nc4ccccc4)cc3)ccc2[nH]1`, the inhibition in [1] is 2.64%; in [2], -2.44%; in [3] it was 2.14%; in experiment [4] it was 2.42%; in [5], 3.37%; in experiment [6], 4.93%. For the same compound, the inhibition worked out at 1.33% in [7], 8.86% in experiment [8], 11.2% in [9] and 5.01% in [10].

`FC(F)(F)CNc1nccc(-c2cnn3ncccc23)n1`: the inhibition is 0.02% in experiment [1]; -1.87% in experiment [2]; 1.32% in experiment [3]; 0.5% in experiment [4]; -1.3% in [5]; 3.4% in experiment [6]. Besides, the inhibition in experiment [7] is 4.73%; in experiment [8], 5.82%; in experiment [9] it was 7.58%; in experiment [10], 5.3%.

Regarding `Nc1nccc(-c2c(-c3ccc(F)cc3)ncn2C2CCNCC2)n1`, the inhibition in experiment [1] is -1.82% and -1.43%; in [2], -3.77% and -2.58%; in experiment [3], -3.38% and 2.32%; in [4], -1.11% and -2.31%; in experiment [5], -3.3% and -3.19%; in [6], -5.79% and -0.55%. The inhibition in experiment [7] was -3.63% and 1.63%; in experiment [8] it was -7.34% and 0.75%; in experiment [9] it was -6.76% and 4.23%; in experiment [10], -3.07% and 5.6%.

In the case of `CCN1CCC(C(=O)Nc2n[nH]c3nnc(-c4cccc(F)c4F)cc23)CC1`, the inhibition in [1] is 0.18%; in experiment [2], 0.75%; in experiment [3], -1.85%; in experiment [4] it was -3.74%; in experiment [5], -3.34%; in [6], -0.58%. For the same compound, the inhibition in experiment [7] was -0.43%; in [8] it was -1.7%; in [9] it was -0.26%; in experiment [10], 0.41%.

On to `CNC(=O)c1cncc(/C=C/c2ccccc2C)c1`, for which the inhibition turned out to be 4.37% in [1]; 1.98% in experiment [2]; 6.74% in [3]; 2.22% in experiment [4]; 3.92% in [5]; 6.53% in experiment [6]. In addition, the inhibition in experiment [7] came to 6.47%; in [8] it was 11.7%; in experiment [9], 26.1%; in experiment [10], 7.84%.

With `COc1cccc(-n2ncc3c(N/N=C/c4ccc(C(=O)NCCN(C)C)cc4)ncnc32)c1`, the inhibition in experiment [1] worked out at 4.06%; in experiment [2], 4.3%; in experiment [3], 25.9%; in [4] it was 1.33%; in [5], 5.44%; in experiment [6], 3.11%. Also, the inhibition in experiment [7] turned out to be 6.35%; in experiment [8], 2.76%; in [9], 15.9%; in experiment [10], 14.1%.

For `NS(=O)(=O)c1ccc(N/N=C2\C(=O)Nc3cccc(CCc4ccncc4)c32)cc1`, the inhibition is 0.76% in experiment [1]; -0.13% in experiment [2]; 1.83% in experiment [3]; -2.9% in experiment [4]; -1.98% in experiment [5]; 0.59% in [6]. For the same compound, the inhibition in experiment [7] worked out at 0.71%; in [8], 3.79%; in experiment [9], 5.47%; in [10] it was 4.47%.

Consider `CCCNc1cccc(-n2ncc3c(N/N=C/c4ccncc4)ncnc32)c1`, for which the inhibition in [1] was determined as 5.14%; in experiment [2], 1.81%; in [3], 2.7%; in experiment [4] it was 3.57%; in experiment [5], 5.31%; in experiment [6], 3.09%. The inhibition is 3.12% in experiment [7], 4.65% in [8], 17.4% in experiment [9] and -1.54% in experiment [10].

For `CC1=C(C(=O)Nc2ccc3[nH]nc(C)c3c2)C(c2ccc(C(F)(F)F)cc2)CC(=O)N1` (stereo not given), the inhibition in experiment [1] is -0.09%; in experiment [2] it was 3.65%; in experiment [3] it was -0.97%; in [4], 2.9%; in experiment [5], 2.18%; in experiment [6], 2.71%. The inhibition amounted to 2.28% in experiment [7], 5.51% in experiment [8], 5.67% in experiment [9] and 5.5% in experiment [10].
